KCNH2 3.1 inh: blocks the human KCNH2 3.1 channel isoform; U2OS KCNH2 3.1, thallium flux FluxOr; hits give low values; activity change, % (tested at about 1.8 µM); actives 0.95% (n = 340,000); AID 720553;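 active = maximum activity change below -70%; inconclusive = maximum activity change from -70% to -50%; inactive = maximum activity change above -50%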;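 also: thallium influx rate constant from kinetic fluorescence after stimulation buffer; % is scaled to controls: 0 for no effect and ±100 for the full control effect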
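Thallium flux via FluxOr fluorescence (Red40 quencher, 45 min loading) in U2OS cells virally expressing the KCNH2 3.1 isoform (1.77 x 10^8 /mL virus, overnight at 37 C). Rate constants from 2-min kinetic reads post-stimulation, normalised to positive and negative controls.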
ASM inhibitor: blocks human secretory acid sphingomyelinase | placental ASM, HMU-PC fluorogenic substrate, 60 min | AID 504937 | Potency, µM (doses to about 57.5 µM), for inactives: at the top dose activity change, negative = inhibition, usual class: inhibitors | actives 0.006% (n = 340,000) | P17405; also: potency is read from the fitted curve at half-maximal effect
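Human placenta-derived ASM enzyme was preincubated with compound for 10 minutes at room temperature, then given fluorogenic substrate HMU-PC0 (9 uM final) for 60 minutes at 37 °C; a pH 10 stop preceded fluorescence reading at Ex 386/Em 447 nm.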
mIDH1 inhibitor: human IDH1 R132H inhibition. O75874. IDH1-R132H enzyme, NADPH consumption, diaphorase/resazurin fluorescence. Potency, µM (top dose mostly 76.6 µM), without a hit: at the top dose activity change, negative = inhibition, hits mostly inhibitors. actives 0.093% (n = 390,000). AID 602179; also: potency is read from the fitted curve at half-maximal effect; % is scaled to controls: 0 for no effect and ±100 for the full control effect; nearly all actives have a fitted effect of over 65% in size
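IDH1-R132H (0.5 ug/mL) preincubated 30 min with compound, then NADPH (0.016 mM) and alpha-KG (2 mM) added; 80 min at RT, pH 7.5. Remaining NADPH coupled via diaphorase/resazurin to fluorescence (540/590 nm); concentration-response curves normalized to no-enzyme control.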
Apoferritin bind: binds horse apoferritin like a general anesthetic; P02791; apoferritin/1-aminoanthracene competitive binding, fluorescence; Potency, µM (doses to about 77.5 µM), inactives show at the top dose activity change, negative = displacement, actives largely listed as inhibitors; actives 0.074% (n = 350,000); also: potency is read from the fitted curve at half-maximal effect; % is scaled to controls: 0 for no effect and ±100 for the full control effect; nearly all actives have a fitted effect of over 20% in size
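Probe: 1-aminoanthracene (50% saturated, PBS). Protein: horse-spleen apoferritin, 10 uM. Incubation: 10 min, room temperature. Detection: 380 nm excitation, 535 nm emission. Analysis: normalized response, four-parameter Hill.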
hERG WT inh: blocks the wildtype human KCNH2 potassium channel | AID 720551 | Q12809 | activity change, % at 1.84 µM | actives 0.37% (n = 340,000) | U2OS, BacMam KCNH2, thallium flux FluxOr; hits give low values;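 active = maximum activity change below -70%; inconclusive = maximum activity change between -70% and -50%; inactive = maximum activity change above -50%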; also: % is scaled to controls: 0 for no effect and ±100 for the full control effect
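U2OS cells transduced with wild-type KCNH2 virus are loaded with FluxOr dye for 45 min, and thallium flux is measured in kinetic reads before and after stimulation buffer. Rate constants are normalized to DMSO controls.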
Starred values were filed as active, the others as inactive; ? = inconclusive; · = no result shown; ! = not active in a repeat; [ ] = remark or other dose. A selection: hits, their analogues and other compounds. The true share with any hit is near 1.2%. Unless noted, calls follow the shape of the dose curve; as a rule, active = well fitted inhibition curve with a large enough effect; inconclusive = small, poorly fitted or top-dose-only effect; inactive = no such curve, though single readings can be large or run the other way.

SMILES	KCNH2 3.1 inh	ASM inhibitor	mIDH1 inhibitor	Apoferritin bind	hERG WT inh
COc1ccc(N(CC(O)Cn2c(C)nc3ccccc32)S(=O)(=O)c2ccc(C)cc2)cc1 (centres undefined)	-102*	-1%	1%	-9%	?
CC(C)C[C@H](NC(=O)[C@H](C)NC(=O)CNC(=O)[C@H](CCCCN)NC(=O)[C@H](CCCN=C(N)N)NC(=O)[C@H](C)NC(=O)[C@H](Cc1ccccc1)NC(=O)[C@@H](N)CCCN=C(N)N)C(=O)N[C@@H](CCCN=C(N)N)C(=O)N[C@@H](CCC(N)=O)C(=O)N[C@@H](CCCCN)C(=O)N[C@@H](CC(N)=O)C(=O)N[C@H](C(N)=O)C(C)C	·	·	·	1%	·
COc1ccc(-c2nnc3n2N=C(c2ccc(OC)c(OC)c2)CS3)cc1	·	·	·	-4%	·
CC(=O)Nc1ccc(OCC(O)CN2CCN(c3cccc(Cl)c3)CC2)cc1 (centres undefined)	0	0%	-3%	2%	9
Cn1cc(C(=O)c2ccc(Cl)cc2Cl)cc1C(=O)N/N=C(\N)COc1ccc(Cl)cc1	-73*	-4%	0%	6%	9
COc1ccc(CN2CCN(CCSc3ccc(C)cc3)CC2)c(OC)c1OC	-77*	-1%	-5%	-5%	52
COC(=O)NC(CC(C)=O)c1ccc(F)cc1 (centres undefined)	·	·	·	3%[15.3 µM]	·
C/C(N)=C(/C#N)C(=O)COC(=O)C1CCC(C(C)(C)C)CC1 (centres undefined)	8	-11%	7%	35µM*	11
CC(=O)Oc1ccccc1C1C[C@]2(C)CC(=O)NC2N1C(C)=O (some centres undefined)	-107*	2%	8%	-2%	2
Oc1ccc(/C=N/NC(=S)Nc2cccnc2)c(O)c1O	-16	-7%	14%	-12%	-3
Cc1c(/C=N/n2cnnc2)c2ccccc2n1CCOc1ccc(Cl)cc1	-12	35µM*	-1%	-24%	11
Cc1ccc2c(c1)c1c(c(=O)n(-c3cccc(Cl)c3)c(=O)n1C)n2C	·	·	0%	-2%	·
CCOC(=O)C1(CCOC)CCN(Cc2cccc(OCc3ccccc3)c2)CC1	5	2%	10%	-8%	0
Cc1ccc(C)c(N2CCN(C(=O)c3ccc(-c4nc(COc5ccccc5)c(C)o4)cc3)CC2)c1	·	·	-4%	55%	·
CCOC(=O)Cn1c(=O)c(-c2ccccc2N)nc2ccccc21	-12	-9%	11%	-1%	0
CCn1c(SCC(=O)Nc2ccccc2C(=O)OC)nnc1-c1cccc(C)c1	-171*	-1%	5%	-23%	0
CCOC(=O)C1CCN(c2c(C(=O)c3ccc(C)cc3)cnc3ccc(F)cc23)CC1	·	·	4%	-19%	·
Cc1cc(CN2C(=O)c3ccccc3C2=O)cc(N2CCOCC2)c1	5	0%	-3%	?	-294*
CN1CCN(c2ccc(Cl)cc2NC(=O)/C=C/c2cccc(F)c2)CC1	-70*	-1%	11%	-10%	?
Cc1ccc(-c2cc(=O)c3cc(F)ccc3[nH]2)cc1	-14	-1%	10%	-10%	5
CC(/C=C\c1cccnc1)=C/C(=O)O	-77*!	3%	-1%	-13%	-1
CCOc1ccc(/C=C/c2nc(C#N)c(N3CCCCC3)o2)cc1	·	·	3%	-3%	·
CCOc1ccccc1Nc1ccc2cc(S(=O)(=O)N3CCCCC3)ccc2n1	·	·	16%	440%	·
COc1cc(/C=N/NC(=O)C(=O)/C=C2\NC3(CCCC3)Cc3ccccc32)ccc1O	-26	-17%	5%	-20%	3
CCc1ccc2[nH]c(C(=O)N(C)c3ccc(F)cc3F)cc2c1	-71*	10%	-4%	10%	-1
SMILES	KCNH2 3.1 inh	ASM inhibitor	mIDH1 inhibitor	Apoferritin bind	hERG WT inh
Cc1ccc(NC(=O)CCC(C(=O)O)N2C(=O)c3ccccc3C2=O)cc1 (centres undefined)	-141*	-1%	3%	-3%	-187*
Cc1nn(CCC(=O)N2CCN(c3ccccc3)CC2)c(C)c1S(=O)(=O)N1CCCC1	·	·	15%	-9%	·
Cc1ccc(N2CCN(CC(O)COc3ccc([N+](=O)[O-])cc3)CC2)cc1 (centres undefined)	-89*	-2%	13%	-16%	-88*
O=C(NC1CCc2ccccc21)c1cc(COc2cncc(Cl)c2)on1 (centres undefined)	-3	-1%	23%	45µM*	3
CCOc1ccccc1NC(=O)Nc1cc(C(=O)NCc2ccc(C)cc2)ccc1N1CCCC1	·	·	1%	16%	·
Cc1cccc(N(Cc2ccccc2)C(=O)c2ccc(F)c(S(=O)(=O)N3CCOCC3)c2)c1	-12	-4%	-1%	·	21
COc1ccc(CN2CCC(CO)(CCOc3ccccc3)CC2)cc1C	-125*	0%	2%	-19%	-13
CCOC(=O)c1c(NC(=O)c2cc(-c3cccc(Cl)c3)on2)sc(C(C)=O)c1C	·	·	0%	3%	·
Cn1c(=O)c2c(nc(Br)n2Cc2ccccc2Cl)n(C)c1=O	-88*	0%	-3%	-15%	1
CC(=O)c1ccc(Nc2nc(-c3sc(C)nc3C)cs2)cc1	5	·	7%	·	-134*
CC(C)c1ccc(CN2CCC(n3nccc3NC(=O)C3CCCC3)CC2)cc1	-72*	·	-16%	·	7
CCOc1ccc(-c2nc3c(C#N)c[nH]n3c2NC2CCCC2)cc1	·	·	-23%	-10%	·
OCC1(CCc2ccccc2)CCN(Cc2cc(F)ccc2-n2cccn2)CC1	-99*	0%	-4%	-11%	-28
CCOC(=O)C1C(=O)CC(C)(O)C(C(=O)OCC)C1/C=C/c1ccccc1 (centres undefined)	-106*	0%	6%	-2%	-1
COc1cc(OC)c(N(C)C(=O)Cn2ncc3c([nH]c4ccccc43)c2=O)cc1Cl	·	·	-12%	1%	·
COc1cccc(C(=O)NCCC2=CCCCC2)c1	-3	5%	4%	28µM*	3
OCC1(Cc2ccccc2)CCN(Cc2ccc(-c3ccco3)cc2)CC1	-85*	0%	5%	-7%	-11
CCc1c(C)nc(SCC(=O)N2CCN(c3ccccc3OC)CC2)[nH]c1=O	2	-2%	-5%	-5%	-4
CCc1ccc(NC(=O)c2cnc3sc(N4CCCC4)nn3c2=O)cc1	·	·	-17%	-5%	·
COc1ccc(N2CCN(c3cc(C)c4ccc(O)cc4n3)CC2)cc1	-26	27%	0%	54%	36
COc1cccc(C(=O)c2cn(CC(=O)NCc3ccccc3)c3nc(C)ccc3c2=O)c1	·	·	32%	-8%	·
Cc1ccc(C(=O)NCc2ccc(N(C)C)cc2)cc1NC(=O)c1nsc2ccccc12	·	·	30%	59%	·
Cc1ccc(N2CCN(CC(O)COc3cccc(C)c3)CC2)cc1 (centres undefined)	-25	0%	-9%	-5%	32
CCCn1c(SCc2nc(-c3ccc(OC)cc3OC)no2)nnc1-c1ccc(Cl)cc1	·	·	5%	0%	·
COC(=O)c1c(NC(=O)/C=C/c2ccc3c(c2)OCO3)sc(C)c1C	-5	30%	-11%	-7%	-72*
COc1ccc2c(c1)OC[C@H]1[C@H]2N2C(=O)CN(Cc3ccc(C)cc3)C(=O)[C@@]2(C)[C@H]1c1ccccc1	-89*	-13%	5%	·	-5
CC(OC(=O)C1CC1)C(=O)Nc1cccc(S(=O)(=O)N2CCOCC2)c1 (centres undefined)	-134*	7%	13%	·	12
